Measurements taken from article PMC4336329 (PLoS ONE, 2015).
Among all 310,000 compounds or so, about 14,000 (4.5%) showed an effect of 50% or more. The effect is printed as a negative number. This is one part of a sample in which strong results are shown more often than they occur.

target: human ether-à-go-go-related gene (hERG) potassium channel (human, UniProt Q12809); assay: primary screen, population patch clamp on CHO cells stably expressing hERG; higher = less effect of the substance
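Further: peak tail current of the secondary pulse compared with the same well before compound.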

human ether-à-go-go-related gene (hERG) potassium channel, sequence (Q12809 whole entry, looked up): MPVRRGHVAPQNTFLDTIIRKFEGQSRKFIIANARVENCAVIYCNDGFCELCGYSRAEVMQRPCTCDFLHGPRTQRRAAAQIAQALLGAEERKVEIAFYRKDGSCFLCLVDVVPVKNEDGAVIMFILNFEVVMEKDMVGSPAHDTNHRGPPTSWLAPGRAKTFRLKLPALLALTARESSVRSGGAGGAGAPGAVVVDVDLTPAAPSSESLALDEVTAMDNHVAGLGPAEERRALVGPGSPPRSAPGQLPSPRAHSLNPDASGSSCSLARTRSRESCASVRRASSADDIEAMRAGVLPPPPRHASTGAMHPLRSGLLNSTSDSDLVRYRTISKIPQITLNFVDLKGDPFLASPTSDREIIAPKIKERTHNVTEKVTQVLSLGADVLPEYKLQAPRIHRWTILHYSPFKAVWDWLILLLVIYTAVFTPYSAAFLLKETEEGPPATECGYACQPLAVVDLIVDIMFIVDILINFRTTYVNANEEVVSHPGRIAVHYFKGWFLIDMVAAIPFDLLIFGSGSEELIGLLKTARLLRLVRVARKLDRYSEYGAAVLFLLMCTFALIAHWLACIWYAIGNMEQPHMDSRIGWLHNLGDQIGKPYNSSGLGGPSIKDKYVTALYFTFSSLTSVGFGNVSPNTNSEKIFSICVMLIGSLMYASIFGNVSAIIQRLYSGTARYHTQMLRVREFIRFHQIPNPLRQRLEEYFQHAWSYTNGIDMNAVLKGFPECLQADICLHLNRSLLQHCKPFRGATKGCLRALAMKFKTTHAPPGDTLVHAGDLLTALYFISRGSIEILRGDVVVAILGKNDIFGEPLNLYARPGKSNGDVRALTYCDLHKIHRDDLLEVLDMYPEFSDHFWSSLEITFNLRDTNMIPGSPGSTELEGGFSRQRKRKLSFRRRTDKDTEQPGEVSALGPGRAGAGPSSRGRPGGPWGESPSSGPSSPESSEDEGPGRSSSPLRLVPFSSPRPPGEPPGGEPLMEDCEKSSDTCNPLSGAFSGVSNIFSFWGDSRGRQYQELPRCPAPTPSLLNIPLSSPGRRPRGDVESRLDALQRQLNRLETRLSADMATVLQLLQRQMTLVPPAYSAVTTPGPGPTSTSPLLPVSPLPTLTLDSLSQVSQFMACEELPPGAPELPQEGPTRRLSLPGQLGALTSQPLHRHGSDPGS

Row | Compound | hERG current change (%, negative = inhibition) at 10uM [%]
1 | COc1ccccc1/C=C1\SC(=S)N(NS(=O)(=O)c2ccccc2)C1=O | 8.33
2 | Cc1nc(C(=O)NC2CCOCC2)sc1C1(C)CC(c2ccccc2)=NO1 (stereo not shown) | -19.8
3 | COc1ccc(/C=N\NC(=O)c2ccccc2Br)cc1COc1c(F)c(F)cc(F)c1F | -0.654
4 | O=C1CCc2cc(OCCCCc3nnnn3C3CCCCC3)ccc2N1 | -64.1
5 | CC(C)CCN1C(Nc2ccccc2)=NC[C@@H]1Cc1ccccc1 | -47.9
6 | CC1=Nn2c(nnc2-c2n[nH]c3c2CCC3)SC1 | 8.18
7 | CC1CCN(S(=O)(=O)c2ccc3c(c2)N(CC(=O)NCCCN2CCCC(C)C2)C(=O)CS3)CC1 (stereo not shown) | -20.6
8 | COCCNC(=S)N/N=C(\C)c1ccc(-n2ccnc2)cc1 | -66.2
9 | CCNS(=O)(=O)c1ccc(CCC(=O)NCc2cccnc2)cc1 | 16.8
10 | COc1ccccc1C(=O)Nc1cc2c(cc1C(=O)O)OCCCO2 | -2.13
11 | CC1Sc2ccc(S(=O)(=O)NCc3ccccc3)cc2NC1=O (stereo not shown) | 1.74
12 | CC1CCc2nc(NC(=O)CN3CCN(c4ccccc4)CC3)sc2C1 (stereo not shown) | -6.29
13 | O=C1SCCc2c1n(Cc1ccccc1)c1ccccc21 | 2.89
14 | N#C/C(=C/c1ccc(Br)s1)C(=O)NCCc1c[nH]c2ccccc12 | 18.8
15 | Cc1ccc(N2CCCn3c2cc(C)c(C#N)c3=O)cc1Cl | -22.8
16 | CCOC(=O)C1CCCN(C(=O)/C=C/c2ccc(OC)cc2)C1 (stereo not shown) | -23.6
17 | Cc1ccccc1C(=O)Nc1ccccc1N1CCN(C(=O)c2ccccc2)CC1 | -74
18 | O=C(COc1ccccc1)N(Cc1cccs1)C1CCS(=O)(=O)C1 (stereo not shown) | -17.4
19 | COc1ccc(N2C(=O)C(CN3CCN(C)CC3)C2c2ccccc2)cc1 (stereo not shown) | -16
20 | CCOCCCNC(=O)C(NC(=O)c1ccc(NC(C)=O)cc1)c1ccc(C)cc1 (stereo not shown) | -20.5
21 | NC1=C([N+](=O)[O-])C(c2ccc3c(c2)OCO3)C2=C(CCCC2=O)O1 (stereo not shown) | 10.8
22 | Cc1nccn1CC(O)COC1CCCCC1 (stereo not shown) | 13

Row | Compound | hERG current change (%, negative = inhibition) at 10uM [%]
23 | Cc1cc2n(c(=O)c1C#N)CCCN2c1cccc(Cl)c1 | -65
24 | O=C(NCc1ccccc1)c1ccc(C2SCC(=O)N2Cc2ccccc2)cc1 (stereo not shown) | -12.6
25 | Cc1nnc(N2CCCC(C(=O)NCc3ccccc3F)C2)c2nn(-c3ccccc3)c(C)c12 (stereo not shown) | -51.2
26 | CCCc1cc(-c2ccc3c(c2)COc2c4ccccc4nn2-3)on1 | -21.4
27 | CCCCCC/C=C/c1ccc([C@H]2[C@H]3C=CC[C@@H](C)[C@@H]3C(=O)N2Cc2ccccc2)c(F)c1 | 4.76
28 | O=C(c1ccc(Cl)c(S(=O)(=O)N2CCCCCC2)c1)N1CCCC1 | -38.9
29 | COc1ccc(N2CC(C(=O)NC3CC(C)(C)NC(C)(C)C3)CC2=O)cc1 (stereo not shown) | -2.68
30 | CCOc1c2ccc(C(=O)NCCCCc3ccccc3)cc2nn1C | -14.5
31 | Nc1cc(=O)[nH]c(SCC(=O)Nc2ccccc2Sc2ccccc2)n1 | 6.15
32 | O=C(CCCc1ccccc1)NCc1ccc(Cl)cc1 | -15.3
33 | CCCCn1c(SCc2nnc(-c3ccccc3)o2)nc2c1c(=O)n(C)c(=O)n2C | -56
34 | O=C(CCC(=O)N1CCSc2ccccc21)Nc1ccc(F)cc1 | -4.12
35 | COc1cc(-c2nn3c(-c4cccc(C)c4)nnc3s2)cc(OC)c1OC | 13.1
36 | O=C(O)CNC(=O)c1ccccc1Br | 9.63
37 | CC(=O)c1ccc(N2CCN(C(=O)C3(S(=O)(=O)c4ccc(Cl)cc4)CC3)CC2)cc1 | -51.8
38 | CC(C)CN(C(=O)Cn1c(C(F)(F)F)nc2ccccc21)C1CCS(=O)(=O)C1 (stereo not shown) | -9.53
39 | Cc1cc(-c2nn(-c3ccccc3F)cc2CN2CCN(c3ccccn3)CC2)c(C)s1 | 18.6
40 | NC(=O)C1CCN(Cc2ccc(OCc3ccccc3)cc2)CC1.O=C(O)C(=O)O | -29.5
41 | COc1cc(NC(=O)CN2CCN(S(=O)(=O)/C=C/c3ccccc3)CC2)cc(OC)c1OC | -14.8
42 | CN1CCN(c2nc(Nc3cccc(C(F)(F)F)c3)nc(N3CCOCC3)n2)CC1 | -60
43 | COc1ccc(S(=O)(=O)N2CCC(C(=O)NCc3ccco3)CC2)cc1 | -25.4
